HCV inhibitor – qHTS Assay for Inhibitors of Hepatitis C Virus (HCV); Potency, µM (highest dose often 41.8 µM), most hits filed as inhibitors; Huh7.5.1 HCVcc-Cre infection, luciferase reporter, 44 h; actives 3.4% (n = 340,000); active = well fitted inhibition curve with a large enough effect; inconclusive = small, poorly fitted or top-dose-only effect, or another doubt; inactive = no such curve, though single readings can be large or run the other way
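After 44 h co-culture of compound, cells and HCVcc-Cre (~0.5 moi), substrate is added for 15 min at room temperature and luciferase measured over 15 sec. Cells were seeded at 1,000/well and pre-cultured 4 h.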
Vaccinia Venus – qHTS for Stage-Specific Inhibitors of Vaccinia Orthopoxvirus: Venus Reporter Primary qHTS. Potency, µM (titrated, usually from 36.5 µM), most hits filed as inhibitors. actives 0.46% (n = 330,000). Vaccinia virus Venus reporter expression, fluorescence; calls by dose curve; tested in A549 cells; note: nearly all actives have a fitted effect of over 30% in size
FMDV antiviral – High Throughput Screening for Foot and Mouth Disease Virus Antivirals | Potency, µM (titrated, usually from 57.9 µM), actives largely listed as inhibitors | actives 1.2% (n = 410,000) | FMDV antiviral cell-based qHTS; calls by dose curve; tested in HEK293T cells; note: read-out not given here; nearly all actives have a fitted effect of over 45% in size
VACV mCherry inh – qHTS for Stage-Specific Inhibitors of Vaccinia Orthopoxvirus: mCherry Reporter Primary qHTS. Vaccinia virus mCherry reporter infection, fluorescence. Potency, µM (top dose mostly 36.5 µM), most hits filed as inhibitors. actives 0.63% (n = 310,000). AID 720579, 2013; calls by dose curve; tested in A549 cells; note: nearly all actives have a fitted effect of over 35% in size
HCMV antiviral – qHTS Assay for inhibitors of the human cytomegalovirus (HCMV); activity change, negative = inhibition, % at 57.5 µM; actives 4.5% (n = 410,000); HFF cells, HCMV-luciferase reporter, 72 h; stronger effect = lower value; in the data active = activity change below about -60%; inconclusive = no clear call, values can overlap the other calls; inactive = above about -39%
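Two compound doses tested in HFFs infected with HCMV-luciferase, MOI 1 PFU/cell, 72 h at 37C. Lysate luminescence read with OneGlo; data normalized against buffer-only and 10uM Salinomycin inhibitor controls.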
Large screens that a line does not name were inactive; ! = a repeat was not active. The list is not random: actives were taken first. Their share in the collection is about 7.3%.

Cc1ccc(CNC(=O)COc2ccc(C(=O)c3ccc(F)cc3)cc2)cc1	VACV mCherry inh inconclusive, HCMV antiviral -74.8
COc1ccc(C)c2sc(N(Cc3cccnc3)C(=O)C3CCCCC3)nc12	none (no result: HCV inhibitor)
COc1cc(/C=C/c2ccc3cccc(OC)c3n2)c(OC(C)=O)c([N+](=O)[O-])c1	HCV inhibitor 8.91µM, FMDV antiviral inconclusive, HCMV antiviral -83.8 (no result: Vaccinia Venus, VACV mCherry inh)
CCc1cccc(C)c1NC(=O)CCn1c(=O)c2cccn2c2ccccc21	HCMV antiviral inconclusive (no result: HCV inhibitor)
C=C1C(=O)C23CCC4C(C)(C(=O)OC)CCCC4(C)C2CCC1(O)C3 (stereo unspecified)	HCV inhibitor 3.2µM, Vaccinia Venus 11µM, FMDV antiviral 3.5µM, VACV mCherry inh 7.9µM, HCMV antiviral -99
O=C(c1ccc(-c2ccc([N+](=O)[O-])cc2)o1)N1CCCC(C(F)(F)F)C1 (stereo unspecified)	HCV inhibitor inconclusive, HCMV antiviral -76
Clc1cccc(-n2ncc3c(NC4CCCCC4)ncnc32)c1	none (no result: HCV inhibitor)
Cc1cc(S(=O)(=O)NCCC2=CCCCC2)ccc1Br	none
COc1ccc(NC(=O)COc2ccccc2C)cc1S(=O)(=O)N1CCCCC1	HCV inhibitor 8.9µM, FMDV antiviral inconclusive
Oc1ccc(Cl)cc1C1C=C(c2ccc3c(c2)OCO3)NC(c2ccc(Br)cc2)N1 (stereo unspecified)	none (no result: HCV inhibitor, FMDV antiviral, HCMV antiviral)
COc1ccc(CCn2c(=N)c(C(=O)NCCN3CCOCC3)cc3c(=O)n4ccccc4nc32)cc1OC	none
CCCCCNC(=O)C1(C)CCc2nc3ccccc3n21 (stereo unspecified)	none (no result: HCV inhibitor, Vaccinia Venus, FMDV antiviral, VACV mCherry inh)
Cc1ccccc1-c1noc(-c2ccc(NCc3ccco3)c([N+](=O)[O-])c2)n1	none (no result: HCV inhibitor)
COc1ccc(/C=C2\SC(=S)N(CCC(=O)Nc3ccc(O)cc3)C2=O)cc1	HCV inhibitor inconclusive
COc1ccc(NC(=O)COc2ccccc2C(N)=O)cc1S(=O)(=O)N1CCCCC1	none (no result: HCV inhibitor)
Cc1sc2ncnc(NCC3CCCO3)c2c1C (stereo unspecified)	HCV inhibitor 12.6µM, FMDV antiviral 28.2µM
O=C(Nc1ccc(Cl)cc1)c1nc[nH]c1C(=O)NCc1ccccc1	HCV inhibitor inconclusive, Vaccinia Venus inconclusive, VACV mCherry inh inconclusive, HCMV antiviral -74
COc1ccc(C(=O)Nc2cc(NC(=O)c3ccco3)ccc2OC)cc1Cl	none (no result: HCV inhibitor)
Cn1cc([C@@H]2C[C@H]3CN(Cc4cccc(Cl)c4)C(=O)[C@]34CCCN24)c(-c2ccccc2)n1	HCV inhibitor 10µM, VACV mCherry inh inconclusive
CCCCNc1c(-c2ccc(OC)c(SC(C)CC)c2)nc2cc(C)ccn12 (stereo unspecified)	HCV inhibitor 7.08µM, Vaccinia Venus inconclusive, FMDV antiviral 28.2µM, VACV mCherry inh 25.1µM, HCMV antiviral -79.2!
C[C@H](NC(=O)c1[nH]cnc1C(=O)Nc1ccc(Cl)cc1)c1ccccc1	Vaccinia Venus inconclusive
CCCCc1c(C)nc(Nc2ccc(OC)cc2)[nH]c1=O	none
Cc1ccc(Cl)cc1N1CCN(C(=O)CCS(=O)(=O)c2ccc3c(c2)NC(=O)CO3)CC1	HCV inhibitor 11µM, HCMV antiviral inconclusive (no result: Vaccinia Venus, VACV mCherry inh)
COc1ccc(Cl)cc1C(=O)NCCS(=O)(=O)N1CCN(c2ccccc2OC)CC1	FMDV antiviral 8.91µM, VACV mCherry inh inconclusive (no result: HCV inhibitor)
COc1ccc(Cc2[nH]n3c(=O)cc(C(C)C)nc3c2-c2ccccc2)cc1	HCV inhibitor inconclusive, FMDV antiviral inconclusive, VACV mCherry inh inconclusive, HCMV antiviral -73
NC1=NC(c2cccc(Cl)c2)n2c(nc3ccccc32)N1 (stereo unspecified)	none (no result: HCV inhibitor)
CCN(CC)C(=O)c1cn(-c2cccc(OC)c2)c(=O)c2ccccc12	none (no result: Vaccinia Venus, VACV mCherry inh)
CC(C)Oc1ccc(CN2CCC(n3nccc3NC(=O)C3CC3)CC2)cc1	HCMV antiviral -70.0
Cc1ccc(-n2c(C)cc(C(=O)COc3c(CO)cc(F)cc3CO)c2C)cc1C	HCV inhibitor inconclusive, FMDV antiviral inconclusive, HCMV antiviral -91.7
Cc1ccc(S(=O)(=O)CCc2nnc(NC(=O)CCl)s2)cc1C	HCV inhibitor inconclusive, HCMV antiviral -78.3
CN(CCc1ccccc1)C(=O)c1ccc(NC(=O)Cc2ccc(NC(=O)C3CCCN(C(=O)C4CCCCC4)C3)cc2)cc1 (stereo unspecified)	FMDV antiviral inconclusive, VACV mCherry inh inconclusive, HCMV antiviral inconclusive

High-throughput results from PubChem.
